This note sets out measurements from the supplement of paper PMC9897528.

Values without a mark were called inactive.
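Also: conidia screened in RPMI 1640 medium under 5% CO2, growth read by spectrophotometer, medium with 0.5% DMSO serving as the untreated reference.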

The test has as its system Scedosporium aurantiacum CBS 136046. Put plainly: growth inhibition relative to DMSO control (OD600); higher = more antifungal activity, active = 80 or more; extreme values may be limits of the assay. The note with it: 5 µM; 72 h; 37 °C.
As to `N=C(N)NCCCCC(=O)Nc1cc(C(F)(F)F)cc(NC(=O)c2cc(C(=O)Nc3cc(C(F)(F)F)cc(NC(=O)CCCCNC(=N)N)c3O[C@@H]3CCNC3)ncn2)c1O[C@@H]1CCNC1`, the growth inhibition was 37.1%. For the compound `CCCCc1ccc(-c2cc(C(=O)O)cc(-c3ccc(Cl)cc3)n2)cc1`, the growth inhibition was 37.3%. `NC(=O)c1ccc(I)c([N+](=O)[O-])c1`: the growth inhibition is 13.9%.

Consider `O=C(O)c1cc(-c2ccccc2)nc2ccccc12`, for which the growth inhibition is 12.6%. With `CC(C)(C)c1ccc(C(Cn2cccc(C(F)(F)F)c2=O)NC2Cc3ccccc3C2)cc1` (stereo not drawn), the growth inhibition was 28.9%. The figure for `Nc1cc(N)c2nc(-c3ccccc3)c(Nc3ccc(F)cc3)nc2c1` is 0.18%; for `Nc1nc2c(Cc3cccnc3)c[nH]c2c(=O)[nH]1` it is 2.57%; for `c1cc(CN2CCCNCCNCCCNCC2)ccc1CN1CCCNCCNCCCNCC1` it is 6.54%. Take `c1cnc(NCc2ccc(CNc3ncccn3)cc2)nc1`: the growth inhibition is 10.1%. For the compound `C=C[C@]1(C)C[C@@H](OC(=O)CS[C@@H]2C[C@H]3CC[C@@H](C2)N3C)[C@]2(C)[C@H](C)CC[C@]3(CCC(=O)[C@H]32)[C@@H](C)[C@@H]1O`, the growth inhibition is 35.7%. Consider `Nc1nc(-c2ccccc2)nc2c1ncn2[C@@H]1O[C@H](COS(=O)(=O)NC(=O)c2ccccc2O)[C@@H](O)[C@H]1O`, for which the growth inhibition was 30%. The figure for `Cc1cc(O)c2c(c1)C(=O)c1c(I)c(O)c(I)c(O)c1C2=O` is 2.05%; for `NC[C@H]1OB(O)c2c(OCCCO)cccc21` it is 34.1%. The figure for `O=C(Nc1cccc(C2=NCCN2)c1)c1ccc(-c2ccc(C(=O)Nc3cccc(C4=NCCN4)c3)cc2)cc1` is 1.73%. As to `Cc1ccc(N2CCC(CCOc3ccc(S(C)(=O)=O)cc3)CC2)nn1`, the growth inhibition was 24.5%. `O=C(Nc1ccc(F)cc1)c1nn(-c2ccccc2)c(=O)cc1Cl`: the growth inhibition is 32.8%.

`CSC[C@H]1CN(Cc2c[nH]c3c(N)ncnc23)C[C@@H]1O`: the growth inhibition is 10.5%. For `[N-]=[N+]=N[C@H]1C[C@H](n2ccc(=O)[nH]c2=O)O[C@@H]1CO`, the growth inhibition is 11.7%. In the case of `CCCCCCCc1[nH]c2ccccc2c(=O)c1O`, the growth inhibition was 8.25%. Take `O=S(=O)(Nc1ccc(-n2cccc2)cc1)c1ccc(Cl)c(Cl)c1`: the growth inhibition is 41.8%.

In the case of `C[C@H](NC(CC(=O)c1ccccc1C(F)(F)F)C(=O)O)c1ccccc1` (stereo partly drawn), the growth inhibition was 2.25%. With `C[C@H](c1cccc2ccccc12)N(C)Cc1ccccc1`, the growth inhibition was 14.5%. For the compound `COc1ccc(C[C@@H](C)[C@@H](C)Cc2ccc(OC)c(OC)c2)cc1OC`, the growth inhibition was 8.67%.
